From PubChem BioAssay
Activity calls are given as the source filed them.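 How the source made its calls, unless noted: active means fluorescence slope higher than the sample average by over 3 SD (cut at about -0.22 in these data, passing the limit was not always enough); inactive means the rest.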

Tests used:
[1] = inhibitors of TNFa-induced NFkB p65 translocation, primary screen, imaging, HUVEC, MLSMR starter and 10KST1 sets (AID 438;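 active means inhibition above 20% together with a positive visual image hit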;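 further: compound added about 3h40 before a 20 min TNFalpha stimulation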;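 on inhibition: signal is the nuclear over cytoplasmic p65 intensity ratio per well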); settings: HUVEC TNFa-induced p65 nuclear translocation; cell count: measured here: nuclei count (cytotoxicity indicator), at 2.08 µM; inhibition: at 2 µM, stronger effect = higher value, 0% TNFa-plus-vehicle, 100% no-TNFa wells
[2] = inhibitors of mutant huntingtin aggregation, primary screen, imaging, exon1htt(103Q)mCFP cells, high-content imaging (AID 483;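 active means visual image review flags a hit and inhibition of aggregation exceeds 20%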;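 further: compound exposure lasted 3 days before fixation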;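 on nuclei count: percent of the per-plate median nuclei count of sample wells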); settings: exon1htt(103Q)mCFP cell line, aggregate imaging, at 2 µM; inhibition of aggregation: stronger effect = higher value; nuclei count: measured here: cell count, toxicity
[3] = inhibitors of E-selectin induction by TNFa, primary screen, imaging, HUVEC, immunofluorescence, MLSMR starter and 10KST1 sets (AID 487;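 active means visually confirmed hit in the image check and inhibition above 20%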;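 on inhibition: signal is fraction of cell area covered by stained E-selectin grains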;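 on nuclei count: 100% = median nuclei count of all wells on the same plate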); settings: HUVEC TNFalpha-induced E-selectin immunofluorescence imaging, at 2 µM; inhibition: stronger effect = higher value; nuclei count: measured here: cell number, toxicity
[4] = molecular target: Voltage-gated potassium channel subunit beta-2 (Rattus norvegicus) (UniProt P62483); test: KvBeta enzyme negative modulators, primary screen, biochemical, NADPH fluorescence (AID 622); settings: recombinant KvBeta, 4-cyanobenzaldehyde reduction, at 10 µM, stronger effect = higher value;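 further: slope of raw intensity against log time taken from 70 to 1610 s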
[5] = molecular target: Voltage-gated potassium channel subunit beta-2 (Rattus norvegicus) (UniProt P62483); test: KvBeta positive modulators, primary screen, biochemical, NADPH fluorescence (AID 623;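 active means NADPH fluorescence slope more negative than the mean of all samples by about 3 SD, 99.7% confidence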;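 further: fluorescence intensity change per second fitted from 20 to 320 s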); settings: Recombinant KvBeta, NADPH fluorescence decrease slope, 10 min; at 10 µM; stronger effect = lower value
[6] = molecular target: Alpha-2C adrenergic receptor (Homo sapiens) (UniProt P18825); test: modulators of alpha2C/GIRK thallium flux, primary screen, cell-based, HEK293 alpha2C/GIRK1/2 (AID 624;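 active means fluorescence slope after compound addition differing from the mean of all screened samples at 99.7% confidence, in either direction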;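 further: slope of fluorescence ratio to pre-addition baseline per second over 15 to 24 s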); settings: thallium flux BTC fluorescence, at 10 µM, actives lie on both sides
[7] = inhibitors of Sendai virus-induced IRF3 signaling, primary screen, TLR/RLR signaling modifier project, cell-based, Sendai virus stimulus, luciferase, 10K MLSCN set (AID 602276;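 active means inhibition at or above 50% at 10 µM; inactive means inhibition below 50%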;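 further: firefly luciferase from ISG56 promoter only with Renilla not read in this screen; 0% = Sendai virus plus DMSO and 100% = medium plus DMSO without virus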); settings: HEK293 RL24 IRF3 luciferase reporter, at 10 µM, stronger effect = higher value
[8] = inhibitors of poly I:C-induced TLR3 signaling, primary screen, cell-based, poly I:C stimulus, luciferase, 10K MLSCN set (AID 602277;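 active means inhibition of the reporter signal at or above 50%; inactive means inhibition below 50%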); settings: HEK293-TLR3 RL24 IRF3 luciferase reporter, at 10 µM, stronger effect = higher value

Chain of Alpha-2C adrenergic receptor (Homo sapiens) (P18825 whole entry, looked up): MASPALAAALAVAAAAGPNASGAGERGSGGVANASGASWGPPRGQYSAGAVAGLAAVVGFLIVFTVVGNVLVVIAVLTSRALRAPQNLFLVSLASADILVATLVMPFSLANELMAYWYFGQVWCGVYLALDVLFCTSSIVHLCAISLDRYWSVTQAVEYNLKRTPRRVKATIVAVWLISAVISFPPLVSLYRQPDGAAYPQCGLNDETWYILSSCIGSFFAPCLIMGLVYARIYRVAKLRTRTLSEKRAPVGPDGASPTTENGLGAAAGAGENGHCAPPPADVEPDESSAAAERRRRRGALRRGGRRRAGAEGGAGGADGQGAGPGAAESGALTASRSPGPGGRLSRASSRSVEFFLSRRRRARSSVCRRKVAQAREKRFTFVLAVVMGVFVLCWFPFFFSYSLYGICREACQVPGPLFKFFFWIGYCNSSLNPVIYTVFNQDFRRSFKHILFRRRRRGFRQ
Chain of Voltage-gated potassium channel subunit beta-2 (Rattus norvegicus) (P62483 whole entry, looked up): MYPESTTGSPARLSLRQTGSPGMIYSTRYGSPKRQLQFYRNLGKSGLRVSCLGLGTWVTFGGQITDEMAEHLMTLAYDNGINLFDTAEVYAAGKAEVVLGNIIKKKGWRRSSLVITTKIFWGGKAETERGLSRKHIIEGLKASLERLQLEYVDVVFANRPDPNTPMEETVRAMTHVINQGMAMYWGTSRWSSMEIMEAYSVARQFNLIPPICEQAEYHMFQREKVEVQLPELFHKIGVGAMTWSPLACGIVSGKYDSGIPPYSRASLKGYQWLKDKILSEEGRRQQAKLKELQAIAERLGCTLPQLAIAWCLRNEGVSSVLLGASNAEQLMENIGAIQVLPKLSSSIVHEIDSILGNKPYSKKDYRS

| SMILES | cell count [1] | inhibition [1] | inhibition of aggregation [2] | nuclei count [2] | inhibition [3] | nuclei count [3] | fluorescence slope [4] | NADPH fluorescence slope [5] | slope [6] | inhibition [7] | inhibition [8] |
| --- | --- | --- | --- | --- | --- | --- | --- | --- | --- | --- | --- |
| C=CCn1c(SCC(=O)O)nnc1-c1cccc(Cl)c1 | 753 | 1.3% (inactive) | -0.4% (inactive) | 103% | 19.3% (inactive) | 108% | -0.453 (inactive) | -8e-06 (inactive) | 0.00296 (inactive) | 8.76% (inactive) | 18.9% (inactive) |
| COc1ccc(CN(Cc2cc3cc4c(cc3[nH]c2=O)OCO4)C(=O)NC2CCCCC2)cc1 | 337 | 7.6% (inactive) | 38.7% (inactive) | 73.1% | -75.9% (inactive) | 99.3% | -0.368 (inactive) | -5.1e-05 (inactive) | 0.0053 (inactive) | 5.31% (inactive) | -1.61% (inactive) |
| CC1CCN(Cc2nc3c(c(=O)n(C)c(=O)n3C)n2Cc2cccc3ccccc23)CC1 | 703 | -22.3% (inactive) | 12.7% (inactive) | 105% | -26.6% (inactive) | 131% | -0.427 (inactive) | -2.4e-05 (inactive) | 0.00536 (inactive) | 13.1% (inactive) | 41.7% (inactive) |
| CCCc1cc(=O)[nH]c(Nc2ccc(OC)c(Cl)c2)n1 | 238 | -0.8% (inactive) | 17.6% (inactive) | 88.1% | 25.7% (inactive) | 70.9% | -0.478 (inactive) | -8.5e-06 (inactive) | 0.00603 (inactive) | -1.81% (inactive) | 46.2% (inactive) |
| CCN(CCNC(=O)CS(=O)(=O)Cc1nc(-c2cccc(OC)c2)oc1C)c1ccccc1 | 644 | -27.6% (inactive) | -16.4% (inactive) | 121% | -37.8% (inactive) | 107% | -0.53 (inactive) | -4e-05 (inactive) | 0.00529 (inactive) | 13.7% (inactive) | 20.1% (inactive) |
| Cc1cccc(Cn2c(SCC(=O)Nc3ccccc3)nc3c2c(=O)[nH]c(=O)n3C)c1 | 467 | 5.4% (inactive) | 44.6% (inactive) | 83.4% | 4.7% (inactive) | 89.8% | -0.394 (inactive) | 2.9e-05 (inactive) | 0.0074 (inactive) | 14.6% (inactive) | 13.4% (inactive) |
| COc1ccc(C(NC(=O)C(C)(C)C)NC(=O)C(C)(C)C)cc1 | 364 | 3% (inactive) | 0.4% (inactive) | 106% | -52.8% (inactive) | 102% | -0.618 (inactive) | -1e-05 (inactive) | 0.00914 (inactive) | 4.79% (inactive) | 9.47% (inactive) |
